USP2a inh: blocks human ubiquitin-specific protease USP2a; actives 0.01% (n = 330,000); O75604; USP2 core, Ub-CHOP2 coupled fluorogenic reporter, 485/531; Potency, µM (doses to about 38.3 µM), without a hit: at the highest dose activity change, negative = inhibition, usual class: inhibitors;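 further: potency means the concentration at half of the fitted maximal effect; plate controls were DMSO wells for no effect and full inhibition by NEM control for full effect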
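USP2 core (10nM final) preincubated 30min RT with compound in 20mM Tris-HCl pH 8.0, 2mM CaCl2, 2mM beta-mercaptoethanol, 0.05% CHAPS; 25nM Ub-CHOP2 plus 25nM reporter substrate added, fluorescence (Ex485/Em531) read after 60min.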
PI4K2A inh: PI4K2A (human) kinase inhibition; Q9BTU6; purified PI4K2A, ADP-Glo luminescence, 1 h; active compounds read low; activity change, negative = inhibition, % at 76.9 µM; actives 0.13% (n = 420,000); AID 1346378; in the data active means activity change below about -50%; inconclusive means mostly about -30% to -49%;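 further: -100% = wells without enzyme as full effect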
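Compounds are screened against recombinant PI4K2A using PI as substrate and ATP, the latter dispensed at 300 microM. Reactions run one hour at ambient temperature before ADP-Glo detection; full inhibition defined by wells lacking enzyme.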
GALK inh: inhibitors of human galactokinase; Potency, µM (series often up to 57.5 µM), for the others: at the top dose activity change, negative = inhibition, actives largely listed as inhibitors; AID 1868; Purified GALK, Kinase-Glo residual ATP luminescence; actives 0.007% (n = 270,000); further: potency means the concentration at half of the fitted maximal effect
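Quantitative HTS: GALK 5 nM, ATP 35 uM, galactose 100 uM, 1 h room temperature, then luciferase-based ATP detection.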
FBPA coupling cs: counter-screen for Giardia aldolase inhibitors: coupling enzyme system | coupling enzyme system counterscreen, AmpLite Red fluorescence | activity change, negative = inhibition, % at 58.2 µM, hits read low | actives 0.67% (n = 290,000) | AID 2472; in the data active means activity change below about -30%
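Compounds tested against the coupling enzymes alone at 57.5 uM final; readout was AmpLite Red fluorescence (525/598 nm) after 20 min at RT.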
Eya2 phos inh: Eya2 (human) phosphatase inhibition; O00167; recombinant Eya2, OMFP fluorescence dephosphorylation (OMFP is methylfluorescein phosphate); Potency, µM (highest dose often 76.9 µM), without a hit: at the top dose activity, negative = inhibition, actives largely listed as inhibitors; actives 0.006% (n = 330,000); AID 488837; further: potency means the concentration at half of the fitted maximal effect
Target sequence (O00167 whole entry, looked up): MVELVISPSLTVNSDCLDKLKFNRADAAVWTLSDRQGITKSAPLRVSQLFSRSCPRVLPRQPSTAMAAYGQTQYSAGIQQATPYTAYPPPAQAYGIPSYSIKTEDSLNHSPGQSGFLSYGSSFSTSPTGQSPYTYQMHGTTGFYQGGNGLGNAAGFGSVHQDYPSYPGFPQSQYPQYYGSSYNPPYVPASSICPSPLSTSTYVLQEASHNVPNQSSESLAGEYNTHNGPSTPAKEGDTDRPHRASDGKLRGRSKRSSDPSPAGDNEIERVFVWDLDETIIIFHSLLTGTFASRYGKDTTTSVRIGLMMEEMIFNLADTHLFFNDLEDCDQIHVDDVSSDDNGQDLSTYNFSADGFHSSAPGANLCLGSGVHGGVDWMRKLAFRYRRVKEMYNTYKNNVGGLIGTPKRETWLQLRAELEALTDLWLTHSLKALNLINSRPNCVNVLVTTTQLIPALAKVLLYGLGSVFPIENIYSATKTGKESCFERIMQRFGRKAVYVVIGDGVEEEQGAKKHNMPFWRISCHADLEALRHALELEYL
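Eya2 (0.2 uM) preincubated 10 min at ambient with compound, then OMFP substrate added at 50 uM; 10 min reaction in 50 mM HEPES pH 7.5, 50 mM NaCl, 5 uM MgCl2, 0.05% BSA, 1 mM DTT. Fluorescence read at Ex 485/Em 525 nm.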
USP1-UAF1 inh: blocks the human USP1/UAF1 deubiquitinase complex; recombinant USP1/UAF1, Ub-Rhodamine cleavage fluorescence; actives 0.23% (n = 390,000); AID 743255; Potency, µM (series often up to 57.1 µM), without a hit: at the top dose activity change, negative = inhibition, usual class: inhibitors; further: potency means the concentration at half of the fitted maximal effect; nearly all actives have a fitted effect of over 60% in size
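High-throughput fluorogenic screen: 1nM USP1/UAF1 complex, Ub-Rho substrate 150nM final, 50mM HEPES pH 7.8 with 0.5mM EDTA, 0.1 mg/ml BSA, 1mM TCEP and 0.01% Tween-20.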
An asterisk follows results filed as active; ? = inconclusive; nt = no result given; ! = repeats disagree. Sampled rows, rich in hits. Any-hit rate of the full collection: about 0.71%. Unless noted, the call rests on the fitted dose curve; in most records, active means well fitted curve in the direction sought with a large enough effect; inconclusive means small, poorly fitted or top-dose-only effect, or another doubt; inactive means no such curve, though single readings can be large; an effect the other way counts as inactive or inconclusive. Unless noted, on the % scale 0 is the no-effect control and ±100 the full control effect.

SMILES | USP2a inh | PI4K2A inh | GALK inh | FBPA coupling cs | Eya2 phos inh | USP1-UAF1 inh
Cc1c2c(c(O)c3c(O)cccc13)C(=O)O[C@H]2C1C(N(C)C)C(O)=C(C(N)=O)C(=O)[C@H]1O (some centres undefined) | nt | nt | nt | -20 | nt | nt
N#Cc1cccc(N=Cc2c(O)ccc3ccccc23)c1 | 0% | -1 | 0% | -38* | -1% | -17%
CCCOc1ccc(/C(O)=C2/C(=O)C(=O)N(CCCN3CCOCC3)C2c2ccncc2)cc1 (centres undefined) | 2% | nt | 0% | -62* | 1% | nt
CN(C)c1ccc(-c2c(C3C4C=CCCC4(C)C(=O)N3Cc3ccccc3)ccc3ccccc23)cc1 (centres undefined) | nt | nt | nt | -3 | nt | nt
CC(C)(C)c1ccc(C(=O)CCCCl)cc1 | nt | -5 | nt | nt | nt | nt
CC[n+]1c(/C=C/N(C)c2ccccc2)oc2ccc(Cl)cc21 | 4% | -4 | -4% | -32* | 15% | -21%
O=C1C(=Cc2cccs2)C(=O)c2ccccc21 | 0% | ? | 0% | 6 | -1% | -3%
C=CCC1C=CC(OC(=O)OCC)C(COC(=O)OCC)O1 (centres undefined) | nt | nt | nt | 0 | nt | nt
Cc1cc(N2CCN(C(=O)Oc3ccc(-c4ccccc4)cn3)CC2)c2ccccc2n1 | nt | -1 | nt | nt | nt | nt
CCOC(=O)N1CCN(C2=C(NS(=O)(=O)c3ccc(C)cc3)C(=O)c3ccccc3C2=O)CC1 | 0% | ? | -3% | nt | -7% | 22µM*
Cc1ccc(NC(=O)COC(=O)c2ccc([N+](=O)[O-])s2)c(C)c1 | 5% | 7 | -3% | 4 | 3% | -20%
C[C@H]1C[C@H](O)c2ccsc2S1(=O)=O | nt | -1 | nt | nt | nt | nt
c1ccc(CNc2ncncc2-c2ccc3c(c2)OCO3)cc1 | nt | nt | nt | -5 | nt | nt
Nn1c(SCC(=O)Nc2nccs2)nnc1-c1cc(-c2ccccc2)n[nH]1 | nt | -2 | nt | nt | nt | nt
CC1(C)CC(=O)c2c(oc3cc(O)c(O)cc23)C1 | 1% | -2 | -1% | -62*! | -5% | -20%
O=C(O)c1ccccc1NCCc1ccccc1 | nt | 2 | nt | nt | nt | nt
CCOC(=O)C1=C(O)c2ccccc2C(=O)/C1=C\c1ccc(CC)cc1 | -2% | -4 | -3% | -48* | -5% | ?
Cc1ccsc1/C=N/Nc1nc(=O)[nH]nc1C | -3% | -71* | -3% | -7 | -13% | -18%
COC(=O)CCC(=O)OC1(C)C(=O)C=C2C=C(C3CC3)N(CC(C)C)C=C2C1=O (centres undefined) | -2% | nt | -1% | -45* | 6% | nt
CCOc1ccccc1-c1c2cc(O)c(=O)cc-2oc2cc(O)c(O)cc12 | 20% | -25 | 3% | -62* | 20% | ?
O=C(CSc1nnnn1-c1ccc(F)cc1)c1ccc(O)c(O)c1 | 5.6µM* | -2 | -1% | 0 | 2% | -17%
CCOc1ccc(/C=C2\CCc3ccccc3C2=O)cc1 | 3% | ? | 14% | -2 | -11% | -14%
Fc1ccc(NC(=S)Nc2cccc3cnccc23)cc1 | 9% | -20 | -2% | -51* | -3% | -21%
COc1cccc(C(=O)N2CCN(Cc3ccccn3)CC2)c1OC | 0% | 2 | 1% | -55* | -6% | 1%
CCN(CC)c1ccc(NC2=C(Cl)C(=O)c3ccccc3C2=O)cc1 | 2% | -22 | 3% | -38* | 0% | ?
SMILES | USP2a inh | PI4K2A inh | GALK inh | FBPA coupling cs | Eya2 phos inh | USP1-UAF1 inh
C=Cc1ccc([C@H]2N[C@@H](C(=O)O)CC[C@@H]2C)cc1 | nt | nt | nt | 0 | nt | nt
CC(C)OC(=O)OCOP(=O)(CO[C@H](C)Cn1cnc2c(N)ncnc21)OCOC(=O)OC(C)C | nt | -1 | nt | nt | nt | nt
COC(=O)C/C=C\[C@@H](C)[C@@H](/C=N\O[C@@H](C)c1cn([C@H](CO)Cc2ccccc2)nn1)NS(=O)(=O)c1ccc(C)cc1 | nt | nt | nt | -1 | nt | nt
N#CC1=C(N)SC(N)=C(C#N)C1c1ccoc1 | 4% | nt | -2% | -39* | 13% | nt
COc1ccc(NC(=O)c2csc3c2CCCC3)cc1 | 4% | -61* | 0% | -5 | -12% | -12%
S=C(Nc1ccc(Cl)c(Cl)c1)NC1CCCCC1 | 3% | 6 | -3% | -3 | -5% | -13%
CC(=O)OC[C@@H]1O[C@H](C/C=N\O[C@@H](C)c2cc(-c3c(C)cc(C)cc3C)no2)C=C[C@@H]1OC(C)=O | nt | nt | nt | 0 | nt | nt
O=S1(=O)C=CCN1Cc1cn(Cc2cccc(C(F)(F)F)c2)nn1 | nt | 0 | nt | nt | nt | nt
CCOc1cc(CNc2ccc3cn[nH]c3c2)ccc1OC | 0% | -13 | 0% | -55* | -17% | ?
Cc1nc2cc(C(=O)N3CCN(C(=O)OCc4ccccc4)CC3)ccc2n1C1CCCC1 | nt | 1 | nt | nt | nt | nt
O=[N+]([O-])c1ccc(O)c2cccnc12 | -11% | -3 | -2% | -17 | -13% | -22%
O=c1[nH]c2ccccc2nc1N1CCOCC1 | 0% | -1 | 3% | 4 | 3% | -16%
CCCCn1c(NC(C)=O)c(C#N)c2nc3ccccc3nc21 | 3% | -6 | 0% | -59* | -2% | -22%
Cc1ccc(Nc2ncc(C(=O)Nc3ccc(F)cc3F)c3ccccc23)cc1Cl | nt | -6 | nt | nt | nt | -29%
O=C(/C=C/c1ccc(O)c(O)c1)c1ccc(O)cc1O | nt | nt | nt | 0 | nt | nt
CC(=O)CC/C=C(\C)CC/C=C(\C)CC/C=C(\C)CCC=C(C)C | nt | -1 | nt | nt | nt | nt
O=C(O)c1ccccc1C(=O)c1ccc2c(c1)N(Cc1cccc(F)c1)C(=O)CO2 | -1% | -1 | 6% | -42* | -15% | -26%

From PubChem
